In PubChem BioAssay (NCI):
Compounds without any hit were thinned out: in the full panel of roughly 83,000, 20% have a hit.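 Interpretation: 100, growth as untreated; towards 0, rising growth inhibition; 0, no net growth; 0 to -100, cell death. Compounds scoring below 10 were considered active.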 A number with no mark means an inactive call. The source made the active and inactive calls.

Assays:
Assay in all cases: NCI-60 one-dose screen, 48 h (100 = growth as untreated, 0 = no growth, -100 = all killed)
Details in all cases: 10 µM unless noted
SK-MEL-2 melanoma = system: SK-MEL-2 melanoma
SN12C renal = system: SN12C renal
UO-31 renal = system: UO-31 renal
TK-10 renal = system: TK-10 renal
ACHN renal = system: ACHN renal
CAKI-1 renal = system: CAKI-1 renal
CCRF-CEM leukemia = system: CCRF-CEM leukemia
MOLT-4 leukemia = system: MOLT-4 leukemia
A498 renal = system: A498 renal

SMILES: COc1ccc(C2SCC(=O)N2NC(=O)c2ccc(NC(=O)c3ccccn3)cc2)cc1OC (stereo not drawn)
- growth (SK-MEL-2 melanoma): 94.5%
- growth (SN12C renal): 97.3%
- growth (UO-31 renal): 89.7%
- growth (TK-10 renal): 90.1%
- growth (ACHN renal): 99.2%
- growth (CAKI-1 renal): 96.9%
- growth (CCRF-CEM leukemia): 101%
- growth (MOLT-4 leukemia): 92.1%

SMILES: Cc1cc(N/C=c2\sc3ncnn3c2=O)no1
- growth (SK-MEL-2 melanoma): 101%
- growth (SN12C renal): 95.5%
- growth (UO-31 renal): 91.5%
- growth (TK-10 renal): 109%
- growth (ACHN renal): 106%
- growth (CAKI-1 renal): 101%
- growth (CCRF-CEM leukemia): 123%
- growth (MOLT-4 leukemia): 104%

SMILES: CCCOC(=O)C1(O)CCCC1
- growth (SK-MEL-2 melanoma): 90.8%
- growth (SN12C renal): 102%
- growth (UO-31 renal): 90.6%
- growth (TK-10 renal): 98.8%
- growth (ACHN renal): 94%
- growth (CAKI-1 renal): 102%
- growth (A498 renal): 103%
- growth (MOLT-4 leukemia): 93.1%

SMILES: CCCCCC(=O)OCc1ccccc1
- growth (SK-MEL-2 melanoma): 92.7%
- growth (SN12C renal): 98.1%
- growth (UO-31 renal): 82.7%
- growth (TK-10 renal): 99.7%
- growth (ACHN renal): 98.1%
- growth (CAKI-1 renal): 96.5%
- growth (A498 renal): 114%
- growth (MOLT-4 leukemia): 86.3%

SMILES: COc1cc(NCCCN=C(N)NC(N)=NC(C)C)c2ncccc2c1
- growth (SK-MEL-2 melanoma): 16.2%
- growth (SN12C renal): 38.1%
- growth (UO-31 renal): 69.1%
- growth (TK-10 renal): 107%
- growth (ACHN renal): 94%
- growth (CAKI-1 renal): 94.7%
- growth (A498 renal): 120%
- growth (MOLT-4 leukemia): 57.7%

SMILES: COc1ccc(S(=O)(=O)NCCNc2nccc(-c3c(-c4ccccc4)nc4sccn34)n2)cc1
- growth (SK-MEL-2 melanoma): 2.98% (active)
- growth (SN12C renal): 27.5%
- growth (UO-31 renal): 18.6%
- growth (TK-10 renal): 47%
- growth (ACHN renal): 10.3%
- growth (CAKI-1 renal): 18.3%
- growth (CCRF-CEM leukemia): 22.8%
- growth (MOLT-4 leukemia): 5.16% (active)

SMILES: NS(=O)(=O)c1ccc(NCC(=O)Nc2ccc(-c3nc4ccccc4s3)cc2)cc1
- growth (SK-MEL-2 melanoma): 87.8%
- growth (SN12C renal): 47.8%
- growth (UO-31 renal): 74.4%
- growth (TK-10 renal): 106%
- growth (ACHN renal): 105%
- growth (CAKI-1 renal): 92.9%
- growth (CCRF-CEM leukemia): 6.24% (active)
- growth (MOLT-4 leukemia): 6.23% (active)

SMILES: NC(=O)NC(=O)/C=C/C(=O)OCCCl
- growth (SK-MEL-2 melanoma): 113%
- growth (SN12C renal): 104%
- growth (UO-31 renal): 89.2%
- growth (TK-10 renal): 72.1%
- growth (ACHN renal): 79.9%
- growth (CAKI-1 renal): 99.6%
- growth (A498 renal): 103%
- growth (MOLT-4 leukemia): 96.9%

SMILES: C[C@]12CC[C@@H]3c4cc(O)c(O)cc4CC[C@H]3[C@@H]1CC[C@@H]2O
- growth (SK-MEL-2 melanoma): -16.8% (active)
- growth (SN12C renal): 50.7%
- growth (UO-31 renal): 41.4%
- growth (TK-10 renal): 87.5%
- growth (ACHN renal): 42.9%
- growth (CAKI-1 renal): 33.3%
- growth (A498 renal): 100%
- growth (MOLT-4 leukemia): 29.1%

SMILES: O=C(CNc1c(Cl)cccc1Cl)Nc1ccc(-c2nc3ccccc3s2)cc1
- growth (SK-MEL-2 melanoma): 84.8%
- growth (SN12C renal): 48%
- growth (UO-31 renal): 73.7%
- growth (TK-10 renal): 106%
- growth (ACHN renal): 42.3%
- growth (CAKI-1 renal): 28.8%
- growth (CCRF-CEM leukemia): 2.24% (active)
- growth (MOLT-4 leukemia): 5.63% (active)

SMILES: O=C(CN1CCOCC1)Nc1ccc(-c2nc3ccccc3s2)cc1
- growth (SK-MEL-2 melanoma): 115%
- growth (SN12C renal): 101%
- growth (UO-31 renal): 95%
- growth (TK-10 renal): 112%
- growth (ACHN renal): 104%
- growth (CAKI-1 renal): 99.7%
- growth (CCRF-CEM leukemia): 95.5%
- growth (MOLT-4 leukemia): 99.4%

SMILES: CCC(C)NCC(=O)O (stereo not drawn)
- growth (SK-MEL-2 melanoma): 85.6%
- growth (SN12C renal): 110%
- growth (UO-31 renal): 98.4%
- growth (TK-10 renal): 107%
- growth (ACHN renal): 97.7%
- growth (CAKI-1 renal): 97.7%
- growth (A498 renal): 107%
- growth (MOLT-4 leukemia): 106%

SMILES: COc1cccc(-c2nc3sccn3c2-c2ccnc(NCCNS(=O)(=O)c3ccccc3)n2)c1
- growth (SK-MEL-2 melanoma): 77.1%
- growth (SN12C renal): 67.9%
- growth (UO-31 renal): 37.7%
- growth (TK-10 renal): 83%
- growth (ACHN renal): 44.3%
- growth (CAKI-1 renal): 53.1%
- growth (CCRF-CEM leukemia): 42.6%
- growth (MOLT-4 leukemia): 43.2%

SMILES: NC(CC(N)C(=O)O)C(=O)O (stereo not drawn)
- growth (SK-MEL-2 melanoma): 98.6%
- growth (SN12C renal): 93.8%
- growth (UO-31 renal): 94.8%
- growth (TK-10 renal): 110%
- growth (ACHN renal): 95.7%
- growth (CAKI-1 renal): 97%
- growth (A498 renal): 108%
- growth (MOLT-4 leukemia): 107%

SMILES: O=C1c2ccccc2C(=O)c2c(N=Nc3sc(=O)[nH]c3S)cccc21
- growth (SK-MEL-2 melanoma): 95.2%
- growth (SN12C renal): 100%
- growth (UO-31 renal): 88.7%
- growth (TK-10 renal): 138%
- growth (ACHN renal): 102%
- growth (CAKI-1 renal): 96.3%
- growth (CCRF-CEM leukemia): 94.8%
- growth (MOLT-4 leukemia): 101%

SMILES: Cc1ccc(S(=O)(=O)NCCCNc2nccc(-c3c(-c4ccccc4)nc4sccn34)n2)cc1
- growth (SK-MEL-2 melanoma): 82.9%
- growth (SN12C renal): 48.1%
- growth (UO-31 renal): 33.9%
- growth (TK-10 renal): 85.8%
- growth (ACHN renal): 37.7%
- growth (CAKI-1 renal): 47.3%
- growth (CCRF-CEM leukemia): 18.5%
- growth (MOLT-4 leukemia): 43.5%
